# Measurements: PubChem BioAssay AID1259312 (Keith Lab, Institute of Cancer Science, University of …, 2017)
# Screen size: about 4,500 compounds; about 200 (4.4%) were called active. The full list was thinned out, with actives kept by preference. Unmarked numbers belong to inactive results.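 The calls were made as follows: active = cell survival measured by absorbance rises more than 2.5-fold over infected cells without compound; inactive = the rest.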
# Assay: survival after telomere uncapping, modulators, primary screen, cell-based (AID 1259312);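 also: virus expresses mutant telomerase RNA that uncaps telomeres and kills cells; compound added 2 days after infection so exposure lasts 3 days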
# Conditions: HCT116 + Ad-hTR-mut, MTT, 5 d; at 10 µM, active compounds read high
row,SMILES,fold change
1,CCCc1nnc(NC(=O)c2ccoc2C)s1,-1.3
2,CCNCCNc1ccc([N+](=O)[O-])cc1Cl,1.86
3,O=C(O)/C=C/C(=O)NC1CCCCC1,3.98 (active)
4,S=c1n(CN2CCCCC2)nc(-c2ccccc2)n1-c1ccccc1,3.46 (active)
5,NNC(=O)C(=O)Nc1nccs1,-2.19
6,Clc1ccc(-c2nc3sc(-c4ccc(Cl)cc4Cl)nc3s2)c(Cl)c1,-2.46
7,S=c1[nH]nc(-c2ccccc2)n1C1CCCCC1,1.07
8,O=C1N=C(N2CCOCC2)S/C1=C\C1=Cc2ccccc2OC1,-1.34
9,N=C(N)SCc1ccc(Cl)cc1,2.73 (active)
10,NC(Cc1cc(F)ccc1F)C(=O)O (stereo not given),-3.72
11,Cc1cc(=O)[nH]c(SCc2ccon2)n1,inactive
12,O=C(Nc1ccc2c(c1)OCCO2)C1CC(=O)N(C2CCCCC2)C1 (stereo not given),-1.27
13,O=C(O)CCCCCn1c(O)c(C2=c3cc(Br)ccc3=NC2=O)sc1=S,inactive
14,O=C(COc1cccc2ccccc12)N1CCc2ccccc21,-1.51
15,N#Cc1sc2nc(-c3cccs3)ccc2c1N,5 (active)
16,CC1CCCN(c2nc3ccccn3c(=O)c2C=O)C1 (stereo not given),-1.15
17,O=C(Cn1c(C(F)(F)F)nc2ccccc21)NC1CCCCC1,-1.95
18,COc1ccc(C(=CCl)c2ccc(OC)c(Br)c2)cc1Br,-2.67
19,Clc1nc2ccccc2cc1C=Nc1ccc(Br)cc1,3.97 (active)
20,CC(=O)Nc1sc2c(c1C(N)=O)CCCC2,-1.98
21,Cc1cc(C)nc(Sc2ccc3nsnc3c2[N+](=O)[O-])n1,2.01
22,Brc1ccc(-c2csc(Nc3ccccc3)n2)cc1,-1.95
23,COc1nc(-c2ccccc2)cc(-c2ccccc2)c1C#N,1.46
24,O=C(CN1CCOCC1)Nc1nccs1,3.2 (active)
25,O=[N+]([O-])c1ccc(-n2nnc3ccccc32)c([N+](=O)[O-])c1,-1.31
26,Clc1ccc(CSc2nnc(-c3ccccc3Cl)o2)c(Cl)c1,3.91 (active)
27,COc1ccc(S(=O)(=O)NC2CCCCCC2)cc1,3.33 (active)
28,O=C1ON=C(c2ccccc2)/C1=C/N1CCCCC1,-1.47

row,SMILES,fold change
1,O=[N+]([O-])c1ccc(NCCCn2cnc3ccccc32)nc1,1.16
2,Cc1[nH]c2ccccc2c1C(=O)C(=O)NC(C)(C)C,-1.22
3,NCC1NCCc2ccccc21 (stereo not given),-1.4
4,COc1ccc(Br)cc1C1C(C#N)=C(N)SC(N)=C1C#N,-1.84
5,COc1cc(C2C(C(=O)OC3CCCCC3)=C(C)NC3=C2C(=O)CC(C)(C)C3)cc(OC)c1OC (stereo not given),-1.82
6,CN1CCN(c2nc3ccccc3nc2N2CCN(C)CC2)CC1,2.65 (active)
7,COC(=O)Cn1c(=O)c2ccccc2n(CC(=O)OC)c1=O,-1.31
8,FC(c1nc2ccccc2[nH]1)C(F)(F)F (stereo not given),2.19
9,CC(=O)c1c(C)nc(-c2cccs2)n1O,-1.92
10,Clc1ccc(N=Cc2ccccc2Cl)nc1,1.71
11,O=C(CC(C(=O)O)n1ccnc1)c1ccc(C2CCCCC2)cc1 (stereo not given),2.74 (active)
12,O=S(=O)(NCc1ccc2c(c1)OCO2)c1ccc2ccccc2c1,-1.07
13,CN(Cc1cc([N+](=O)[O-])c(O)c2ncccc12)C1CCCCC1,3 (active)
14,CC1NC(=O)N(C(C)(C)C)C(=O)C1Cl (stereo not given),3.94 (active)
15,CN(C)c1ccc(/C=C2\C(=O)ON=C2c2cccc(I)c2)cc1,-1.18
16,c1ccc(-c2noc(CSc3nnnn3-c3ccccc3)n2)cc1,-1.1
17,Cc1c(C(C)C)c(=O)n(-c2ccc(S(=O)(=O)NC3CC3)cc2)n1C,-2.25
18,O=S(=O)(NCc1ccc2c(c1)OCO2)c1ccc2oc3ccccc3c2c1,1.03
19,Cc1nc2sc3c(c2c(=O)n1N)CCC3,-1.06
20,CC(C)(C)c1ccc(-c2nnc(-c3ccc(Cl)cc3Cl)o2)cc1,-1.32
21,O=c1ccn([C@H]2CCC(CO)O2)c(=O)[nH]1 (stereo not given in full),-1.46
22,N#CC1=C(N)C(C#N)=c2s/c(=C/c3cccc(F)c3)c(=O)n2C1c1cccc(F)c1 (stereo not given),3.89 (active)
23,CC1(C)CC(=O)C2=C(C1)OC(N)=C(C#N)C2c1cccs1 (stereo not given),4.33 (active)
24,CCCCCCCCCCCCCCCC(=O)O,1.25
25,S=C(Nc1ccccc1)N1CCCCC1,-1.66
26,Brc1ccc(C(Br)C(Br)c2ccccc2Br)cc1 (stereo not given),-2.96
27,COC(=O)c1ccc(=O)oc1,-1.06
